Values joined by “and” are separate entries in the source; they are usually repeats but may differ in a detail not shown here. Equal values may be shown once. Among all 310,000 compounds or so, about 1,000 (0.32%) were called active. The rule behind the calls is not given here. Not all results are given here. Entries with a potency or affinity are not part of this list.
Assay: Inhibition of PhoP regulon, Salmonella typhi GFP reporter cells, confirmation, 4 h (AID 1850);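 note: 0% = induced wells with vehicle and 100% = uninduced wells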
Settings: Salmonella Typhi PhoP-promoter GFP reporter, fluorescence, at 50 µM, active compounds read high
For `CCC(C)NC(=O)CSc1nc2ccc(N3CCOCC3)cc2c(=O)n1CCc1ccccc1` (stereo unspecified), the inhibition was -0.99% (inactive). For `Cc1cc(C(=O)N/N=C/c2c(C)n(C)c3ccccc23)n[nH]1`, the inhibition was -9.94% (inactive). For `O=C(O)[C@@H]1CC(O)CN1C(=O)CCc1c[nH]c2ccccc12` (stereo partly specified), the inhibition was 6.6% (inactive). In the case of `CN(C)CC/C=C1/c2cc(F)ccc2CSc2ccc(F)cc21`, the inhibition is reported as -7.52% (inactive). With `CN(C)CC/C=C1/c2ccccc2Sc2ccc(Cl)cc21` the inhibition was 21% (inactive). For `COc1cc2c(cc1Cl)/C(=C\CCN(C)C)c1ccccc1S2`, the inhibition was 2.09% (inactive). For `CN(C)CC/C=C1/c2ccccc2Sc2c(O)cc(Cl)cc21`, the inhibition was 14.1% (inactive). For `COc1cc(Cl)cc2c1Sc1ccccc1/C2=C/CCN(C)C`, the inhibition was -4.02% (inactive). In the case of `CN(C)CC/C=C1/c2ccc(F)cc2Sc2ccc(Cl)cc21`, the inhibition is reported as -10.8% (inactive). For `CN(C)CC/C=C1\c2cc(Cl)ccc2Sc2cc(F)c(F)cc21`, the inhibition was 10.9% (inactive). With `CN(C)CC/C=C1\c2cc(F)ccc2CSc2ccccc21` the inhibition was 1.61% (inactive). For `Cc1cccc(OCCCC(=O)Nc2ccc(S(N)(=O)=O)cc2)c1`, the inhibition was -6.31% (inactive). In the case of `CCCCCCSc1ccc(-c2nc3ccccn3c2NCCCC)cc1`, the inhibition is reported as -1.64% (inactive). In the case of `CC(C)CC(=O)c1c[nH]c(C(=O)NCCCN2CCOCC2)c1`, the inhibition is reported as 0.393% (inactive). In the case of `CCc1nnc(NC(=O)C=C(C)C)s1`, the inhibition is reported as -12.1% (inactive). In the case of `O=C(CSc1nccn1-c1ccccc1)NCc1ccc(F)cc1`, the inhibition is reported as 5.7% (inactive). For `Cc1cc(C)cc(NC(=O)N2CCC(NC(=O)c3ccco3)CC2)c1`, the inhibition was -4.45% (inactive). For `COc1cc(C2(O)CCCCC2C)cc(OC)c1OC` (stereo unspecified), the inhibition was 0.64% (inactive). With `CC(C)C(C(=O)NCc1ccco1)N(Cc1ccco1)C(=O)CNS(=O)(=O)c1ccc(F)cc1` (stereo unspecified) the inhibition was -1.96% (inactive). In the case of `COc1ccc(Cl)cc1NC(=S)NCc1cccs1`, the inhibition is reported as -1.43% (inactive). For `Cc1ccc(NC(=O)c2cc(NC(=O)C3CC=CCC3C(=O)O)ccc2N2CCOCC2)cc1` (stereo unspecified), the inhibition was -15.3% (inactive). In the case of `C/C(=N\NC(=O)c1ccc(F)cc1)c1ccc(NC(=O)Cc2ccccc2)cc1`, the inhibition is reported as -10.7% (inactive). With `Oc1ccccc1-c1nc(NCC2CCCO2)c2ccccc2n1` (stereo unspecified) the inhibition was -0.56% (inactive). With `Oc1ccccc1Nc1nc(NCC2CCCO2)c2ccccc2n1` (stereo unspecified) the inhibition was 19.4% (inactive). For `COc1ccc(-c2cc(C(=O)NCC3CCCO3)c3ccccc3n2)c(OC)c1` (stereo unspecified), the inhibition was -4% (inactive). For `c1ccc2c(NCC3CCCO3)nc(N3CCOCC3)nc2c1` (stereo unspecified), the inhibition was 0.7% (inactive). For `COc1cccc(-c2nc(NCC3CCCO3)c3ccccc3n2)c1O` (stereo unspecified), the inhibition was 0.02% (inactive). With `COc1ccccc1Nc1nc(NCC2CCCO2)c2ccccc2n1` (stereo unspecified) the inhibition was 29.6% (inactive). With `Oc1ccc(Cl)cc1Nc1nc(NCC2CCCO2)c2ccccc2n1` (stereo unspecified) the inhibition was 3.79% (inactive). For `COc1ccc(S(=O)(=O)Nc2nc3ccccc3nc2NCC2CCCO2)cc1` (stereo unspecified), the inhibition was -1.23% (inactive). In the case of `O=C1CN=C(c2ccc[nH]2)c2cc(Cl)ccc2N1`, the inhibition is reported as -4.67% (inactive). In the case of `COC(=O)C1SCC2C(=O)N(Cc3cccc(C)c3)CC(=O)N21` (stereo unspecified), the inhibition is reported as 0.26% (inactive). For `CN1C(=S)SC(C)(C)C1(C)NO` (stereo unspecified), the inhibition was -6.1% (inactive). In the case of `O=C(CSc1nccn1Cc1ccccc1)Nc1ccccc1`, the inhibition is reported as -2.04% (inactive). For `CN(C)N1C(N)=C(C#N)C(c2ccc3c(c2)OCO3)C2=C1CC(C)(C)CC2=O` (stereo unspecified), the inhibition was -10.5% (inactive). For `c1ccc(-c2nc(NCC3CCCO3)c3ccccc3n2)nc1` (stereo unspecified), the inhibition was 2.1% (inactive). With `CC(C)Oc1ccc(-c2nc(NCC3CCCO3)c3ccccc3n2)cc1` (stereo unspecified) the inhibition was -13.6% (inactive). With `O=C(CN1CCN(c2ccc([N+](=O)[O-])cc2Cl)CC1)N1CCOCC1` the inhibition was 2.81% (inactive). For `CC[N+](C)(C)CCN(Cc1ccc(Cl)cc1)c1ccccn1`, the inhibition was 1.18% (inactive). With `COc1ccc(CN(CCN(C)C)c2ccccn2)cc1` the inhibition was -13% (inactive) and 6.04% (inactive). For `CCC(=O)N1CCc2cc(S(=O)(=O)NC(Cc3ccccc3)C(=O)O)ccc21` (stereo unspecified), the inhibition was -1.37% (inactive). For `Cc1nc(C(=O)NCCCO)cc2c1[nH]c1ccccc12`, the inhibition was -6.79% (inactive). In the case of `Cc1ccc(S(=O)(=O)N(CC(=O)NCc2ccncc2)Cc2ccc(F)cc2)cc1`, the inhibition is reported as 3.98% (inactive). For `NC(=S)N/N=C/c1c[nH]c2ccc(OCc3ccccc3)cc12`, the inhibition was -7.88% (inactive). In the case of `COc1ccc2[nH]cc(/C=N/NS(=O)(=O)c3ccc(C)cc3)c2c1`, the inhibition is reported as 15.2% (inactive). With `CSc1cccc(NC(=O)CCCOc2ccc(Cl)cc2C)c1` the inhibition was -5.44% (inactive). With `CCCNCc1cc(Br)ccc1OCC(=O)NCCc1ccccc1` the inhibition was -3.03% (inactive). In the case of `CCN(CC)CCNCc1cc(Br)ccc1OCC(=O)NCc1ccccc1`, the inhibition is reported as -28.2% (inactive). With `CCOc1ccccc1CNC(=O)Cn1ccc2cc(S(=O)(=O)N3CCCC3)ccc21` the inhibition was 3.38% (inactive). In the case of `Cc1c(C(=O)NC(Cc2ccccc2)c2nc3ccccc3[nH]2)cccc1[N+](=O)[O-]` (stereo unspecified), the inhibition is reported as -6.76% (inactive). With `O=Nc1c(O)[nH]c2c(F)cccc12` the inhibition was -3.73% (inactive). In the case of `O=Nc1c(O)n(Cc2ccccc2)c2ccccc12`, the inhibition is reported as -9.56% (inactive). In the case of `CCOC(=O)CC(c1ccc(N)cc1)n1c(C)ccc1C` (stereo unspecified), the inhibition is reported as -3.47% (inactive). For `COc1ccc(Cc2noc(CN3CCCC(C(=O)c4cccs4)C3)n2)cc1OC` (stereo unspecified), the inhibition was -18.4% (inactive). In the case of `Cc1nnc(SCC(=O)NC2CCS(=O)(=O)C2)n1-c1ccccc1` (stereo unspecified), the inhibition is reported as 6.38% (inactive). With `CCn1c(SCC(=O)NC2CCS(=O)(=O)C2)nnc1-c1ccccc1` (stereo unspecified) the inhibition was 3.32% (inactive). For `CN(C)c1nc(SCC(=O)Nc2ccccc2)nc(N2CCOCC2)n1`, the inhibition was 3.38% (inactive). For `O=C1CN(Cc2cc(=O)oc3cc4c(cc23)CCC4)CCN1`, the inhibition was -4.78% (inactive). With `CC1(C)C(=O)Nc2ccccc2N1C(=O)COC(=O)/C=C/c1ccc(OC(F)F)cc1` the inhibition was -3.59% (inactive). With `COc1cccc(C(C(=O)NC2CCCCC2)N(C(=O)Cc2cccs2)c2ccc(-n3cnnn3)c(OC)c2)c1` (stereo unspecified) the inhibition was -9.92% (inactive). In the case of `N#C/C(=C\c1ccccc1)C(=O)NC1CC1`, the inhibition is reported as 2.22% (inactive). In the case of `CC1CC(NC(=O)/C(C#N)=C/c2ccc[nH]2)CC(C)(C)C1` (stereo unspecified), the inhibition is reported as 5.38% (inactive). For `COc1ccc(-n2nc(C(=O)NCC(=O)N3CCN(c4ccccc4)CC3)c3ccccc3c2=O)c(OC)c1`, the inhibition was 3.7% (inactive). In the case of `CCCCCNc1nc(NCCCO)c(C#N)c2c1CN(C)CC2`, the inhibition is reported as -3.01% (inactive). For `CC(C)CCNc1nc(N2CCCC2)c2c(c1C#N)CCN(C)C2`, the inhibition was 19.4% (inactive). In the case of `CC1(c2ccc(Cl)cc2Cl)NC(=O)N(CC(=O)Nc2ccc3[nH]c(=O)[nH]c3c2)C1=O` (stereo unspecified), the inhibition is reported as -3.74% (inactive). For `COc1ccc(CNC(=O)C2CCCN(S(=O)(=O)N3CCC(C)CC3)C2)c(OC)c1` (stereo unspecified), the inhibition was -14.4% (inactive). With `CCN(CC)C(=O)c1sc(N2C(=O)Nc3ccccc3N2O)c(C(=O)OC)c1C` the inhibition was -7.07% (inactive). For `Cc1ccc(N2C(=O)CC(Sc3ncccc3C(=O)O)C2=O)cc1` (stereo unspecified), the inhibition was -7.58% (inactive). With `Cc1ccc(NC2=NC3(CCCC3)N=C(N)N2)c(C)c1` the inhibition was 13.7% (inactive). In the case of `CCOc1ccc(NC2=NC(C)(C)N=C(N)N2)cc1`, the inhibition is reported as 5.96% (inactive). In the case of `NC1=NC2(CCCCC2)N=C(Nc2ccc(F)cc2F)N1`, the inhibition is reported as 19% (inactive). With `CCCCOc1ccc(N2C(N)=NC(N)=NC23CCCCC3)cc1` the inhibition was 4.38% (inactive). In the case of `Cc1nc2ccccc2c(=O)n1/N=C/c1cc(Br)cc(Br)c1O`, the inhibition is reported as 9.81% (inactive). In the case of `Cc1nc2ccccc2c(=O)n1/N=C/c1ccccc1O`, the inhibition is reported as 1.57% (inactive). With `Cc1nc2ccccc2c(=O)n1/N=C/c1cn[nH]c1-c1ccccc1` the inhibition was -0.17% (inactive). With `Cc1ccc(-c2[nH]ncc2/C=N/n2c(COc3ccccc3)nc3ccccc3c2=O)cc1` the inhibition was -8.67% (inactive). With `COc1ccc(NC(=O)C2CCCN2C(=O)NCc2ccccc2)cc1` (stereo unspecified) the inhibition was -5.86% (inactive). In the case of `CSc1cccc(N2CC(C(=O)N(CC(C)C)c3c(N)n(Cc4ccccc4)c(=O)[nH]c3=O)CC2=O)c1` (stereo unspecified), the inhibition is reported as -3.17% (inactive). In the case of `CCOc1ccc(C(=O)Nc2nnc(C(C)C)s2)cc1OCC`, the inhibition is reported as -1.68% (inactive). With `COCCN1CCN(C(=O)C2CCC(=O)N(CCc3ccc(Cl)cc3)C2)CC1` (stereo unspecified) the inhibition was -4.1% (inactive). In the case of `O=C(O)c1cccc(Nc2ccnc(Nc3cccc(C(=O)O)c3)n2)c1`, the inhibition is reported as 2.42% (inactive). In the case of `c1ccc(Nc2cccc(Nc3ccccc3)n2)cc1`, the inhibition is reported as 6.98% (inactive). In the case of `Nc1ncnc(Nc2ccc(F)cc2)n1`, the inhibition is reported as -3.3% (inactive). In the case of `COc1ccc(Nc2ccnc(Nc3ccc(OC)cc3)n2)cc1`, the inhibition is reported as -1.84% (inactive). In the case of `Cc1c(C(=O)O)oc2ccc(S(=O)(=O)N3CCCCC3C(=O)O)cc12` (stereo unspecified), the inhibition is reported as -3.93% (inactive). With `C/C=C/c1ccc(OCC(O)CN2CCCCC2CC)c(OC)c1` (stereo unspecified) the inhibition was 8.19% (inactive). With `S=C1NC2(CCCCC2)NC12CCCCC2` the inhibition was -9.21% (inactive). With `Cc1sc2nc(SCC(N)=O)n(-c3ccccc3)c(=O)c2c1C` the inhibition was -0.27% (inactive). With `O=C(NNc1nc2ccccc2s1)c1ccc(F)cc1` the inhibition was -6.05% (inactive). With `O=C(NNc1nc2cc3c(cc2s1)OCO3)c1cccc(F)c1` the inhibition was -11.1% (inactive). With `CC(C)(C)c1ccc(S(=O)(=O)NNC(=O)C2CCN(Cc3cccc(F)c3)CC2)cc1` the inhibition was 6.86% (inactive). In the case of `C=CCOC(=O)C1=C(C)NC(SCC(=O)Nc2nccs2)=C(C#N)C1c1ccc(Cl)cc1` (stereo unspecified), the inhibition is reported as 3.36% (inactive). With `O=C1Cc2ccccc2Sc2ccc(Cl)cc21` the inhibition was -8.12% (inactive). With `NC(=O)CCN1CCN(CCOC2Cc3cc(Cl)ccc3Sc3ccccc32)CC1` (stereo unspecified) the inhibition was -4.99% (inactive). In the case of `CC(C)c1ccc2c(c1)C(N1CCNCC1)Cc1ccc(F)cc1S2` (stereo unspecified), the inhibition is reported as 19.3% (inactive). For `c1ccc2c(c1)CC(N1CCCCC1)c1ccccc1N2` (stereo unspecified), the inhibition was -3.45% (inactive). For `c1ccc2c(c1)CC(N1CCCCC1)c1ccccc1S2` (stereo unspecified), the inhibition was 16.3% (inactive). With `CN1Cc2cccc3c2C(Cc2ccccc2S3)C1` (stereo unspecified) the inhibition was -6.53% (inactive). In the case of `CN1CCN(C2Cc3ccccc3Sc3ccc(Cl)cc32)CC1` (stereo unspecified), the inhibition is reported as -13% (inactive). With `CN1CCN(C2Cc3ccccc3Sc3cc(C(F)(F)F)ccc32)CC1` (stereo unspecified) the inhibition was 2.06% (inactive).
